Measurements as given in PubChem BioAssay (NCATS).
Records with an inconclusive call do not appear. Calls of active or inactive are those of the source. Calls come from the whole dose curve; as a rule, active = well fitted cell-killing curve with a large enough effect; inconclusive = small, poorly fitted or top-dose-only effect, or effect the other way; inactive = flat fitted curve, though single readings scatter. *1 amine or outer side, *2 acyl side, *3 side chain or, on linkers, in order; H or OH if unused. Where a SMILES comes first, the peptide text is derived from it. [ ]: non-standard residue; d: D form. The star is where a group is joined. ξ: configuration not given here. X9 = CCC(C)(N*)C(=O)C1CC[C@@H](C(=O)N[C@@H](Cc2ccccc2)C(=O)NCC(=O)O)N1; X8 = O=C([C@@H]1CC(O)CN1[*:1])[*:2]; aIle = CC[C@@H](C)[C@H](N)C(=O)O; Thr(3ξ) = CC(O)[C@H](N)C(=O)O; ξIva = CCC(C)(N)C(=O)O; Aib = CC(C)(N)C(=O)O

Key:
Test in all cases: Primary qHTS to identify gynecologic anti-cancer compounds using libraries of approved drugs and bioactive compounds (AID 1345084); note: nearly all actives have a fitted effect of over 55% in size
Conditions in all cases: Gynecologic cancer cell panel viability, ATPlite luminescence, 48 h; series mostly up to 57.5 µM
OV90 = tested on: OV90
Method in brief: (§1)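 Cell viability after 48 h drug treatment, ATPlite luminescence readout; five doses.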

PA-1 = tested on: PA-1
Method in brief: as §1

SKOV3 = tested on: SKOV3
Method in brief: as §1

Tov-21-G = tested on: Tov-21-G
Method in brief: as §1

Tov112D = tested on: Tov112D
Method in brief: as §1
% is set by controls: 0 for no effect and ±100 for the full control effect.

CCC(C)/C=C(C)/C=C/C1=CC2=C(Cl)C(=O)C(C)(OC(C)=O)C(=O)C2=CN1C(CC(=O)O)C(=O)O (stereo not given)
inactive: Potency (OV90) | Potency (PA-1) | Potency (SKOV3) | Potency (Tov-21-G) | Potency (Tov112D)

C=C1CCC2C(C)(C)CC(=O)CC2(C)C1CCC(C)CCO (stereo not given)
inactive: Potency (OV90) | Potency (PA-1) | Potency (SKOV3) | Potency (Tov-21-G) | Potency (Tov112D)

Nc1ncnc2c1C(=O)N(c1ccc(C3CCC(CC(=O)O)CC3)cc1)CCO2 (stereo not given)
inactive: Potency (OV90) | Potency (PA-1) | Potency (SKOV3) | Potency (Tov-21-G) | Potency (Tov112D)

O=C(O)CCc1ccc(NCc2cccc3c2CCCN3CCOc2ccccc2)cc1F
inactive: Potency (OV90) | Potency (PA-1) | Potency (SKOV3) | Potency (Tov-21-G) | Potency (Tov112D)

C=C1CCC2(OC1)OC1CC3C4CC=C5CC(O)CC(O[C@@H]6OC[C@H](OC(=O)C(O)C(C)CC)[C@H](O)[C@H]6O[C@@H]6O[C@@H](C)[C@H](O)[C@@H](O)[C@H]6O)C5(C)C4CCC3(C)C1C2C (stereo not given in full)
inactive: activity change, negative = cytotoxicity (OV90) -4.79% [at 11.6 µM] | activity change, negative = cytotoxicity (PA-1) -0.0668% [at 11.6 µM] | activity change, negative = cytotoxicity (SKOV3) 6.52% [at 11.6 µM] | activity change, negative = cytotoxicity (Tov-21-G) 15.3% [at 11.6 µM] | activity change, negative = cytotoxicity (Tov112D) 19.2% [at 11.6 µM]

Fc1ccc(-c2c3cccc(C(F)(F)F)c3nn2Cc2ccc(F)cc2Cl)cc1
inactive: Potency (OV90) | Potency (PA-1) | Potency (SKOV3) | Potency (Tov-21-G) | Potency (Tov112D)

C=C[C@H]1[C@H](O[C@@H]2O[C@H](CO)[C@@H](O)[C@H](O)[C@H]2O)OC=C(C(=O)OC)[C@H]1CC=O
inactive: Potency (OV90) | Potency (PA-1) | Potency (SKOV3) | Potency (Tov-21-G) | Potency (Tov112D)

CC[C@@H](C)[C@H](NC(=O)C(C)(C)NC(=O)[C@H](CCC(N)=O)NC(=O)C(C)(CC)NC(=O)[C@H](Cc1c[nH]c2ccccc12)NC(C)=O)C(=O)N[C@H](C(=O)NC(C)(C)C(=O)N[C@@H](CC(C)C)C(=O)NC(C)(C)C(=O)N1CCC[C@H]1C(=O)N[C@@H](CCC(N)=O)C(=O)NC(C)(C)C(=O)N1CC(O)C[C@H]1C(=O)NC(C)(CC)C(=O)C1CC[C@@H](C(=O)N[C@@H](Cc2ccccc2)C(=O)NCC(=O)O)N1)C(C)O (stereo not given in full) (Ac-W[ξIva]Q[Aib][aIle][Thr(3ξ)][Aib]L[Aib]PQ[Aib][X8]-X9)
inactive: activity change, negative = cytotoxicity (OV90) -20.1% [at 6.55 µM] | activity change, negative = cytotoxicity (PA-1) -32% [at 6.55 µM] | activity change, negative = cytotoxicity (SKOV3) -9.13% [at 6.55 µM] | activity change, negative = cytotoxicity (Tov-21-G) -16.8% [at 6.55 µM] | activity change, negative = cytotoxicity (Tov112D) -24.7% [at 6.55 µM]
